Results published in PubChem BioAssay AID1851 (National Center for Advancing Translational Sciences (NCATS), 2009).
The campaign covered roughly 16,000 compounds. About 5,800 (36%) were called active. Roughly 23% stayed inconclusive and do not appear here. Calls come from the whole dose curve; as a rule, active = well fitted curve in the direction sought with a large enough effect; inconclusive = small, poorly fitted or top-dose-only effect, or effect the other way; inactive = no such curve, though single readings can be large or run the other way. The list shows a part of the results.

Target: Cytochrome P450 2C19 (Homo sapiens) (UniProt P33261)
Test: Cytochrome panel assay with activity outcomes
Conditions: recombinant CYP, pro-luciferin dealkylation, luminescence, p450-cyp2c19; series mostly up to 57.1 µM; activity, negative = inhibition: at the top concentration
% is set by controls: 0 for no effect and ±100 for the full control effect.

Sequence of Cytochrome P450 2C19 (Homo sapiens) (P33261 whole entry, looked up): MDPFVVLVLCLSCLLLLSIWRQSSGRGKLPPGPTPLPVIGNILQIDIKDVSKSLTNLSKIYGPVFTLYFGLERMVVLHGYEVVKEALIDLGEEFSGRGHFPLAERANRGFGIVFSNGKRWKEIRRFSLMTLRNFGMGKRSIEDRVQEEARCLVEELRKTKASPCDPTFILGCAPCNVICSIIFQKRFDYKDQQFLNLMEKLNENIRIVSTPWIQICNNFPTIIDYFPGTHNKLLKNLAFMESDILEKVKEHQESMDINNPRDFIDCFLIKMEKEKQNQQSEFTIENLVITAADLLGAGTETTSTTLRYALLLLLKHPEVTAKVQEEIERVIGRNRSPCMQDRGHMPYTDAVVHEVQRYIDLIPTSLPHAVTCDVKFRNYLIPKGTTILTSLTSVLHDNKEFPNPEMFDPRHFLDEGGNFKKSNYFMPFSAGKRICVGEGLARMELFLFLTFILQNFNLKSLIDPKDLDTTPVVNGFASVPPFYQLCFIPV

Structure (SMILES) | activity, negative = inhibition | AC50
O=C(OCCNC(=O)c1ccc2ccccc2n1)c1ccc(F)cc1 |  | 7.94 µM (active)
COCC(=O)N1CCC2(CC1)CN(C(=O)Nc1ccc(OC)cc1)C2 | 6.33% (inactive) | 
CCC1OC23CCCCC2C(C#N)(C(=N)O3)C1(C#N)C#N (centres undefined) |  | 17.8 µM (active)
CC1(C)Oc2ccc(C#N)cc2[C@H](N2CCCC2=O)[C@H]1O | -39.4% (inactive) | 
COCCNC(=O)[C@H](C)[C@@H]1C[C@@]1(C)[C@@H](NC(=O)OCc1ccccc1)c1ccccc1 |  | 3.16 µM (active)
CCOc1ccc(C(=O)O)cc1OC | -14.7% (inactive) | 
Fc1cccc(/C=N\N=C/c2cccc(F)c2)c1 | -17.4% (inactive) | 
CC(C)[C@@H]1NC(=O)[C@H](CCCCN)NC(=O)[C@H](Cc2c[nH]c3ccccc23)NC(=O)[C@H](Cc2ccc(O)cc2)NC(=O)[C@H](C)N(C)C(=O)[C@H](Cc2ccccc2)NC1=O | 25.9% (inactive) | 
Cc1noc(C)c1-c1nccc(NCCN2CCOCC2)n1 | -26.3% (inactive) | 
COc1cccc(CNc2ccc3nc(-c4ccc(N)cc4)c(OC)n3n2)c1 | -34.4% (inactive) | 
c1ccc(Nc2ncnc3ccc(-c4cccnc4)cc23)cc1 | -45.8% (inactive) | 
Cc1cc2nnc(SCC(=O)OC(C)C)n2c2ccccc12 |  | 7.94 µM (active)
CC(=O)N1CC2(CC2)CC1c1ccccc1 (centres undefined) | 9.83% (inactive) | 
O=C(CC(c1ccccc1)c1ccccc1)NCC1CCCO1 (centres undefined) |  | 14.1 µM (active)
COc1ccccc1C(c1nnnn1C(C)(C)C)N1CCN(Cc2ccncc2)CC1 (centres undefined) |  | 2.24 µM (active)
C=CCNC(=O)c1cccn1-c1ccsc1C(=O)OC | -9.71% (inactive) | 
O=C(c1ccccc1)[C@H](Nc1ccc2ccccc2c1)c1ccccc1 |  | 1 µM (active)
CC1=C(\C=C/C(C)=C/C=C\C(C)=C\C(=O)O)C(C)(C)CCC1 |  | 5.01 µM (active)
COCCn1c(=O)c(-c2cccs2)nc2cnc(N3CCN(C)CC3)nc21 | 3.09% (inactive) | 
O=C(Nc1cccc(Cl)c1)Nn1cnnc1 | 11.3% [at 11.4 µM] (inactive) | 
COC(=O)C1CCC(C)(C(=O)Nc2ccccc2)C1(C)C (centres undefined) |  | 3.55 µM (active)
O=C(C/C=N/OCc1ccc(Cl)cc1Cl)c1ccc(Cl)cc1 |  | 0.794 µM (active)
Cc1nc2cnc(Oc3ccccc3)nc2n(C)c1=O | -44.4% (inactive) | 
COc1ccccc1CC(=O)Nc1cc2oc3ccccc3c2cc1OC |  | 6.31 µM (active)

Structure (SMILES) | activity, negative = inhibition | AC50
COc1ccc(NC(=O)N2CCCC3(CCN(C(=O)c4ccco4)CC3)C2)cc1 | -1.82% (inactive) | 
COc1cccc(CNCc2ccc(SC)cc2)c1OC |  | 0.251 µM (active)
CCOc1c2ccc(C(=O)NC3CCCc4ccccc43)cc2nn1C (centres undefined) | -18.9% (inactive) | 
Cc1ccc(SCCNC(=O)c2ccc(C)c(S(=O)(=O)Nc3ccccc3C)c2)cc1 |  | 2.51 µM (active)
COC(=O)c1ccccc1-c1ccc(/C=C2\C(=O)N(c3ccccc3)N=C2c2ccccc2)o1 |  | 1.41 µM (active)
C=CCNc1nc(SCC=C)nc2ccsc12 |  | 8.91 µM (active)
Cc1ccnc(NC(=O)c2cccc(NC(=O)COc3ccccc3)c2)c1 |  | 15.8 µM (active)
CC(C)[C@H](NC(=O)OC(C)(C)C)[C@@H](O)CC(=O)C(C)(C)C | -18.4% [at 11.4 µM] (inactive) | 
CCn1c(C)c(C)c2cc(C(=O)Nc3cccc(Cl)c3)ccc21 |  | 7.08 µM (active)
CC1(C)S[C@@H]2[C@H](NC(=O)[C@H](C(=O)O)c3ccsc3)C(=O)N2[C@H]1C(=O)O | -38.5% [at 25.6 µM] (inactive) | 
CS[C@]12C(=O)C[C@]3(C)[C@@H](CC[C@@]3(O)C(=O)CO)[C@@H]1CCC1=CC(=O)CC[C@]12C |  | 3.16 µM (active)
O=C(Nc1ccccc1)c1cc([N+](=O)[O-])ccc1Cl |  | 0.794 µM (active)
COC(=O)N1CCC2(CC1)CCN(c1ccncc1)CC2 | 40% (inactive) | 
COc1cc([C@@H](O)CO)ccc1OS(=O)(=O)O | -27.9% (inactive) | 
O=C(Nc1cc(C(F)(F)F)ccc1N1CCCCC1)c1ccc(Br)o1 |  | 11.2 µM (active)
CC(C)NC(=O)N1CC[C@@]2(CCCN(C(=O)c3cc(C(F)(F)F)cc(C(F)(F)F)c3)C2)C1 | 30.6% (inactive) | 
COc1ccc(C(=O)n2nc(-c3ccccc3)nc2SC)cc1 | -24.6% (inactive) | 
c1ccc2c(c1)CCCc1cc(NCCN3CCOCC3)nnc1-2 | 38% [at 25.6 µM] (inactive) | 
C[C@@H](C(=O)Nc1ccc2ccccc2c1)[C@H]1C[C@]1(C)[C@H](NC(=O)c1cnccn1)c1ccccc1 |  | 15.8 µM (active)
CC(C)C(NC(=O)C12CC3CC(CC(C3)C1)C2)C(=O)NC1=NCCS1 (centres undefined) |  | 10 µM (active)
O=C(NCCc1ccc(Cl)cc1)C1CCN(S(=O)(=O)N2CCC3(CC2)OCCO3)CC1 |  | 4.47 µM (active)
COc1cccc2c1C(=O)c1c(O)c3c(c(O)c1C2=O)C[C@@](O)(C(=O)CO)C[C@H]3O[C@H]1C[C@@H](N)[C@H](O)[C@@H](C)O1.[W] | 9.1% [at 11.4 µM] (inactive) | 
CN(C)C(=O)c1ccc(-c2cc(N(C)Cc3ccco3)ncn2)cc1 | -41.6% (inactive) | 
Cn1ncc2c(Cl)ncnc21 | -3.14% [at 11.4 µM] (inactive) | 

Structure (SMILES) | activity, negative = inhibition | AC50
CC1Cc2ccccc2N1C(=O)CSc1nnnn1C(C)C (centres undefined) |  | 4.47 µM (active)
O=C(O)c1cc2ccccc2c(Cc2cc3ccccc3c(C(=O)O)c2O)c1O (tested in a mixture with another compound) | -22.9% [at 25.6 µM] (inactive) | 
COc1cccc(CSc2nnc(C(F)(F)F)n2Cc2ccc(F)cc2)c1 |  | 3.16 µM (active)
COC(=O)[C@@]1(Cc2ccc(F)cc2)[C@@H]2C(=CC(=O)[C@H]2CC(=O)C(=O)N(C)C)CN1C(=O)c1ccccc1 |  | 25.1 µM (active)
COc1cccc(C2=CC(c3ccccc3)n3nnnc3N2)c1 (centres undefined) |  | 0.158 µM (active)
N#Cc1c(Cl)cccc1-n1ccnc1 |  | 8.91 µM (active)
CCn1c(=O)[nH]c2ccccc2c1=O | -2.61% (inactive) | 
CCS(=O)(=O)c1ccc(C(=O)Nc2ccccc2)c(Cl)c1Cl |  | 11.2 µM (active)
Cn1c(=O)c(-c2ccc(Cl)cc2)nc2cnc(N3CCOCC3)nc21 | -5.23% (inactive) | 
N#Cc1ccc(CN2CCCC3(CCN(S(=O)(=O)c4ccccc4)CC3)C2)cc1 |  | 15.8 µM (active)
Cc1ccc(S(=O)(=O)NCC2CCC(C(=O)O)CC2)cc1 (centres undefined) |  | inactive
CC(C)(C)c1onc(OCP(=O)(O)O)c1C[C@@H](N)C(=O)O | -1.17% (inactive) | 
CCN1C(=O)C(CC(=O)Nc2ccc(OC)cc2)N(Cc2cccnc2)C1=S (centres undefined) |  | 1.26 µM (active)
Cc1ccc(S(=O)(=O)NCCC(=O)NCc2ccccc2)cc1 |  | 20 µM (active)
Cc1c(NC(=O)Cn2ccc([N+](=O)[O-])n2)c(=O)n(-c2ccccc2)n1C | -13.2% (inactive) | 
COc1cc(/C=N\Nc2ccc([N+](=O)[O-])cc2)ccc1OCC(=O)Nc1ccc(C)c(C)c1 |  | 3.98 µM (active)
CCn1nc(C(=O)Nc2ccccc2C)c(Cl)c1Cl | -24.3% (inactive) | 
CCOc1[nH]n(-c2ccc(Cl)cc2)c(=O)c1C=Nc1ccc(Cl)cc1 | -3.5% (inactive) | 
Cc1c(C(=O)Nc2cccc(C(F)(F)F)c2)oc2ccc(S(=O)(=O)N3CCOCC3)cc12 |  | 7.94 µM (active)
O=C1OC(OC2CCCCC2)(c2ccccc2)c2ccccc21 (centres undefined) |  | 7.94 µM (active)
Clc1ccc2c(N3CCC(CCC4CCN(c5ncnc6cc(Cl)ccc56)CC4)CC3)ncnc2c1 | -1.06% [at 11.4 µM] (inactive) | 
COC(=O)CNC(=O)CN1C(=O)N(c2ccc(Cl)cc2)C(N(O)C(=O)Nc2ccc(Cl)cc2)C1(C)C (centres undefined) |  | 14.1 µM (active)
O=c1c(-c2ccc(F)cc2)nc2cnc(N3CCNCC3)nc2n1Cc1cccs1 |  | 15.8 µM (active)
Cc1ccc2nc(SCc3nc4c(cnn4-c4ccccc4)c(=O)[nH]3)[nH]c2c1 |  | 4.47 µM (active)

Structure (SMILES) | activity, negative = inhibition | AC50
COc1ccc(C=NC(CO)C(O)c2ccc([N+](=O)[O-])cc2)cc1 (centres undefined) | -6.09% (inactive) | 
Cc1cc(Cc2cc(Cc3cc(C)cc(C(C)(C)C)c3O)c(C)cc2C)c(O)c(C(C)(C)C)c1 |  | 1 µM (active)
O=C(CSc1nc2ccccc2c(=O)n1CCCO)NCc1ccccc1 |  | 11.2 µM (active)
CCCS(=O)(=O)N1CCCC(C(=O)NCCN2CCOCC2)C1 (centres undefined) | 14.8% (inactive) | 
COc1ccc(CNc2ncncc2-c2ccccc2C)c(OC)c1 |  | 1.58 µM (active)
O=C(NCc1ccccc1)C(c1ccncc1)N(C(=O)c1csnn1)C1CC1 (centres undefined) |  | 8.91 µM (active)
CCCC1(C(=O)OC)C=C2C(=C(C(C)C)C(=O)C2C)CN1 (centres undefined) | -39.5% (inactive) | 
Cc1ccc(C(=O)N2CCN(c3cc(=O)[nH]nc3-c3ccccc3)CC2)cc1 |  | 20 µM (active)
COc1ncc2nc(-c3cccs3)c(=O)n(C)c2n1 | 2.77% (inactive) | 
COc1ccc(-c2nc3cnc(OC)nc3n(CCc3ccccc3)c2=O)cc1 | -22.4% (inactive) | 
Cc1ccc2nc(SCC(=O)c3ccc4c(c3)OCO4)[nH]c2c1 |  | 2.82 µM (active)
Cn1cnc([N+](=O)[O-])c1Sc1nc(N)nc2c1ncn2Cc1ccccc1 | 21.2% [at 11.4 µM] (inactive) | 
CCCNC1CCS(=O)(=O)C1 (centres undefined) | 3.5% (inactive) | 
O=C(N/N=C1/C[C@@H](O)[C@@H](O)[C@@H]2[C@H]3C(=O)N(c4ccc(F)cc4F)C(=O)[C@@H]3CC[C@H]12)OCc1ccccc1 | -27.3% [at 11.4 µM] (inactive) | 
Cn1cnnc1SCC(=O)n1c2ccccc2c2ccccc21 |  | 8.91 µM (active)
O=C1CSC2(CCN(CCCN3c4ccccc4Sc4ccc(Cl)cc43)CC2)N1 | -35% [at 11.4 µM] (inactive) | 
C=CCOC(=O)C1=C(C)NC(SC)=C(C#N)C1c1cccs1 (centres undefined) |  | 0.178 µM (active)
NC[C@@H]1O[C@H](c2ccccc2)Cc2c1ccc(O)c2O |  | 1 µM (active)
O=S(=O)(O)[C@@H](c1ccccc1)[C@@H](O)c1ccccc1 | 3.73% [at 11.4 µM] (inactive) | 
Cc1cc2c(nc1C)CCCN2CC(O)CN1CCCc2nc(C)c(C)cc21 | 6.93% [at 11.4 µM] (inactive) | 
COc1ccc(-c2nnn(CC(=O)N(CC(=O)NCCC(C)C)Cc3cccs3)n2)cc1OC |  | 1.12 µM (active)
CC(C)=CC(=O)OCC(=O)Nc1ncc(Cl)c(C)c1Cl |  | 15.8 µM (active)
